In PubChem BioAssay (EPA / NIEHS):
A structure can be active in one record and inactive in another. Activity calls are given as the source filed them. The calls were made as follows: active = hit-call score of the fitted dose curve at least 0.9, where 1 is the maximum; inactive = score below 0.9.

Tests used:
[1] = read-out: Cyclin Dependent Kinase Inhibitor 1A (CDKN1A), CDKN1A (gene 1026); assay: LTEA_HepaRG_CDKN1A: Life Technologies and Expression Analysis (LTEA) Assay for Cyclin Dependent Kinase Inhibitor 1A (CDKN1A) using HepaRG (AID 2283450); settings: mRNA level, 48 h; actives raise or lower the signal
Procedure, shortened: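 Gain or loss of CDKN1A transcript is scored by bidirectional fitting against 0.5% DMSO vehicle. Human HepaRG cultures receive chemicals for 48 h across an 8-point series peaking at 100 uM; expression comes from qRT-PCR.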

[2] = read-out: Cyclin D1 (CCND1), CCND1 (gene 595); assay: LTEA_HepaRG_CCND1: Life Technologies and Expression Analysis (LTEA) Assay for Cyclin D1 (CCND1) using HepaRG (AID 2283451); settings: mRNA level, 48 h; actives raise or lower the signal;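 as to AC50: TaqMan qRT-PCR transcript level normalised to ACTB GAPDH and POLR2A housekeeping genes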
Procedure, shortened: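 Expression change is measured by qRT-PCR in HepaRG cells after 48 h treatment across eight concentrations topping at 100 uM, with duplicate wells and DMSO (0.5%) serving as baseline for bidirectional fitting.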

[3] = read-out: catalase (CAT), CAT (gene 847); assay: LTEA_HepaRG_CAT: Life Technologies and Expression Analysis (LTEA) Assay for catalase (CAT) using HepaRG (AID 2283452); settings: mRNA level, 48 h; actives raise or lower the signal;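 as to AC50: TaqMan qRT-PCR signal normalized to ACTB GAPDH and POLR2A housekeeping genes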
Procedure, shortened: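 HepaRG cells in serum-free induction medium, 0.5% DMSO vehicle, exposed 48 h in duplicate over 8 half-log concentrations from 100 uM. CAT mRNA measured by qRT-PCR, normalized to ACTB, GAPDH, POLR2A; bidirectional fit versus DMSO.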

[4] = read-out: Cytochrome P450 (CYP1A1), CYP1A1 (gene 1543); assay: LTEA_HepaRG_CYP1A1: Life Technologies and Expression Analysis (LTEA) Assay for Cytochrome P450 (CYP1A1) using HepaRG (AID 2283454); settings: mRNA level, 48 h; actives raise or lower the signal
Procedure, shortened: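 Using HepaRG cultures with 0.5% DMSO as vehicle, eight-concentration exposures (max 100 uM) lasted 48 h. Transcript levels were measured by TaqMan qRT-PCR and normalized to ACTB, GAPDH and POLR2A.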

[5] = read-out: CFLAR gene, CFLAR (gene 8837); assay: LTEA_HepaRG_CFLAR: Life Technologies and Expression Analysis (LTEA) Assay for CFLAR gene using HepaRG (AID 2283455); settings: mRNA level, 48 h; actives raise or lower the signal
Procedure, shortened: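 Differentiated HepaRG cells in serum-free induction medium were exposed 48 h in duplicate to eight half-log concentrations up to 100 uM in 0.5% DMSO; mRNA measured by TaqMan qRT-PCR, normalized to ACTB, GAPDH, POLR2A; bidirectional fitting versus DMSO.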

[6] = read-out: Forkhead box O1 (FOXO1), FOXO1 (gene 2308); assay: LTEA_HepaRG_FOXO1: Life Technologies and Expression Analysis (LTEA) Assay for Forkhead box O1 (FOXO1) using HepaRG (AID 2283456); settings: mRNA level, 48 h; actives raise or lower the signal
Procedure, shortened: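 Differentiated HepaRG cells, in serum-free induction medium with 0.5% DMSO, exposed 48 h in duplicate to 8-point half-log series from 100 uM. FOXO1 mRNA measured by TaqMan qRT-PCR, normalized to ACTB, GAPDH, POLR2A; bidirectional fit versus DMSO.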

[7] = CEETOX_H295R_TESTO: CeeTox H295R High-throughput Steroidogenesis Assay for Testosterone (TESTO) (AID 2283457); settings: actives raise or lower the signal;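 as to AC50: cells exposed to chemicals for 48 h before medium collection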
Procedure, shortened: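 Steroidogenesis in H295R cells following OECD 456 with minor changes; 48 h exposure. Medium testosterone by HPLC-MS/MS, DMSO as baseline, with MTT viability run in parallel.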

[8] = read-out: growth arrest and DNA damage 45 (GADD45A), GADD45A (gene 1647); assay: LTEA_HepaRG_GADD45A: Life Technologies and Expression Analysis (LTEA) Assay for growth arrest and DNA damage 45 (GADD45A) using HepaRG (AID 2283458); settings: mRNA level, 48 h; actives raise or lower the signal
Procedure, shortened: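 Differentiated HepaRG cells were exposed in duplicate for 48 h in serum-free induction medium to 8-point half-log concentrations up to 100 uM in 0.5% DMSO. GADD45A mRNA was measured by TaqMan qRT-PCR, normalized to ACTB, GAPDH and POLR2A, with bidirectional fitting versus DMSO.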

[9] = read-out: Forkhead box O3 (FOXO3), FOXO3 (gene 2309); assay: LTEA_HepaRG_FOXO3: Life Technologies and Expression Analysis (LTEA) Assay for Forkhead box O3 (FOXO3) using HepaRG (AID 2283459); settings: mRNA level, 48 h; actives raise or lower the signal
Procedure, shortened: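 Differentiated human HepaRG cells, 48 h post-plating, exposed in duplicate for 48 h in serum-free induction medium; 8-point half-log series from 100 uM in 0.5% DMSO. FOXO3 mRNA by TaqMan qRT-PCR, normalized to ACTB/GAPDH/POLR2A; bidirectional fit versus DMSO.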

[10] = read-out: ABC Transporter (ABCB1), ABCB1 (gene 5243); assay: LTEA_HepaRG_ABCB1: Life Technologies and Expression Analysis (LTEA) Assay for ABC Transporter (ABCB1) using HepaRG (AID 2283460); settings: mRNA level, 48 h; actives raise or lower the signal
Procedure, shortened: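 HepaRG cells exposed in duplicate for 48 h in serum-free induction medium to eight half-log concentrations up to 100 uM in 0.5% DMSO. ABCB1 mRNA quantified by qRT-PCR, normalised to ACTB, GAPDH and POLR2A; fitted bidirectionally versus DMSO.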

[11] = read-out: growth arrest and DNA damage 45 (GADD45B), GADD45B (gene 4616); assay: LTEA_HepaRG_GADD45B: Life Technologies and Expression Analysis (LTEA) Assay for growth arrest and DNA damage 45 (GADD45B) using HepaRG (AID 2283461); settings: mRNA level, 48 h; actives raise or lower the signal
Procedure, shortened: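 Human HepaRG monolayers receive chemicals for 48 h at eight half-log concentrations, highest 100 uM, in 0.5% DMSO. Expression is measured by TaqMan qRT-PCR and normalized to ACTB, GAPDH and POLR2A.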

[12] = read-out: ABC Transporter (ABCB11), ABCB11 (gene 8647); assay: LTEA_HepaRG_ABCB11: Life Technologies and Expression Analysis (LTEA) Assay for ABC Transporter (ABCB11) using HepaRG (AID 2283463); settings: mRNA level, 48 h; actives raise or lower the signal
Procedure, shortened: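 Differentiated human HepaRG cells in serum-free induction medium, dosed in duplicate for 48 h. Eight-point half-log series from 100 uM in 0.5% DMSO; ABCB11 mRNA by qRT-PCR, normalized to ACTB, GAPDH, POLR2A, fitted bidirectionally versus DMSO.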

[13] = read-out: ABC Transporter (ABCC2), ABCC2 (gene 1244); assay: LTEA_HepaRG_ABCC2: Life Technologies and Expression Analysis (LTEA) Assay for ABC Transporter (ABCC2) using HepaRG (AID 2283464); settings: mRNA level, 48 h; actives raise or lower the signal
Procedure, shortened: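 After plating and 48 h culture, HepaRG medium is replaced with serum-free induction medium and chemicals are added (8 concentrations, max 100 uM, 0.5% DMSO) for 48 h. Total RNA then undergoes qRT-PCR for ABCC2 with housekeeping normalization.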

[14] = read-out: Broad substrate specificity ATP-binding cassette transporter ABCG2 (Homo sapiens) (UniProt Q9UNQ0); assay: LTEA_HepaRG_ABCG2: Life Technologies and Expression Analysis (LTEA) Assay for ABC Transporter (ABCG2) using HepaRG (AID 2283465); settings: mRNA level, 48 h; actives raise or lower the signal
Procedure, shortened: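 Differentiated HepaRG cells were exposed for 48 h in serum-free induction medium to 8 half-log concentrations, top 100 uM, in 0.5% DMSO. ABCG2 mRNA was measured by qRT-PCR, normalized to ACTB, GAPDH and POLR2A, with bidirectional fitting versus DMSO.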

[15] = read-out: ATP-citrate lyase (ACLY), ACLY (gene 47); assay: LTEA_HepaRG_ACLY: Life Technologies and Expression Analysis (LTEA) Assay for ATP-citrate lyase (ACLY) using HepaRG (AID 2283466); settings: mRNA level, 48 h; actives raise or lower the signal
Procedure, shortened: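 Differentiated HepaRG cells exposed 48 h in serum-free induction medium to eight half-log concentrations up to 100 uM in 0.5% DMSO, duplicates. Transcript measured by Fluidigm TaqMan qRT-PCR, normalized to ACTB, GAPDH, POLR2A; bidirectional fit versus DMSO.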

[16] = read-out: Peroxisomal acyl-coenzyme A oxidase 1 (ACOX1) gene, ACOX1 (gene 51); assay: LTEA_HepaRG_ACOX1: Life Technologies and Expression Analysis (LTEA) Assay for Peroxisomal acyl-coenzyme A oxidase 1 (ACOX1) gene using HepaRG (AID 2283467); settings: mRNA level, 48 h; actives raise or lower the signal
Procedure, shortened: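 HepaRG cells, plated 48 h then switched to serum-free induction medium, were exposed in duplicate for 48 h to 8-point half-log concentrations up to 100 uM in 0.5% DMSO. ACOX1 mRNA was measured by qRT-PCR, normalized to ACTB/GAPDH/POLR2A, and fitted bidirectionally versus DMSO.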

[17] = read-out: Alkaline Phosphatase, Placental (ALPP) gene, ALPP (gene 250); assay: LTEA_HepaRG_ALPP: Life Technologies and Expression Analysis (LTEA) Assay for Alkaline Phosphatase, Placental (ALPP) gene using HepaRG (AID 2283468); settings: mRNA level, 48 h; actives raise or lower the signal
Procedure, shortened: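 Using human liver HepaRG cells, chemicals are tested in duplicate over 48 h at half-log concentrations topping at 100 uM; phenobarbital 1 mM serves as induction control. ALPP mRNA change by qRT-PCR, bidirectional fit against vehicle.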

[18] = read-out: Bcl-2 (BAD) gene, BAD (gene 572); assay: LTEA_HepaRG_BAD: Life Technologies and Expression Analysis (LTEA) Assay for Bcl-2 (BAD) gene using HepaRG (AID 2283469); settings: mRNA level, 48 h; actives raise or lower the signal
Procedure, shortened: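 Differentiated HepaRG cells were exposed in duplicate in 0.5% DMSO for 48 h to eight-point half-log concentrations up to 100 uM. BAD mRNA was measured by Fluidigm TaqMan qRT-PCR, normalized to ACTB, GAPDH and POLR2A, and fitted bidirectionally against DMSO.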

[19] = read-out: adenosine kinase (ADK) gene, ADK (gene 132); assay: LTEA_HepaRG_ADK: Life Technologies and Expression Analysis (LTEA) Assay for adenosine kinase (ADK) gene using HepaRG (AID 2283471); settings: mRNA level, 48 h; actives raise or lower the signal
Procedure, shortened: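 Differentiated HepaRG cells dosed 48 h in serum-free induction medium, 0.5% DMSO vehicle, eight half-log concentrations from 100 uM, in duplicate. ADK mRNA by TaqMan qRT-PCR normalised to ACTB, GAPDH, POLR2A; bidirectional fit versus DMSO.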

[20] = read-out: Cyclin D2 (CCND2), CCND2 (gene 894); assay: LTEA_HepaRG_CCND2: Life Technologies and Expression Analysis (LTEA) Assay for Cyclin D2 (CCND2) using HepaRG (AID 2283449); settings: mRNA level, 48 h; actives raise or lower the signal;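 also: CCND2 transcript measured by TaqMan qRT-PCR and normalised to three housekeeping genes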
Procedure, shortened: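 Chemicals in 0.5% DMSO, eight half-log concentrations from 100 uM top, were applied in duplicate for 48 h to human HepaRG cells in serum-free induction medium. CCND2 mRNA by TaqMan qRT-PCR, normalised to ACTB/GAPDH/POLR2A; bidirectional fit versus DMSO.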

Measured: AC50

Broad substrate specificity ATP-binding cassette transporter ABCG2 (Homo sapiens), sequence (Q9UNQ0 whole entry, looked up): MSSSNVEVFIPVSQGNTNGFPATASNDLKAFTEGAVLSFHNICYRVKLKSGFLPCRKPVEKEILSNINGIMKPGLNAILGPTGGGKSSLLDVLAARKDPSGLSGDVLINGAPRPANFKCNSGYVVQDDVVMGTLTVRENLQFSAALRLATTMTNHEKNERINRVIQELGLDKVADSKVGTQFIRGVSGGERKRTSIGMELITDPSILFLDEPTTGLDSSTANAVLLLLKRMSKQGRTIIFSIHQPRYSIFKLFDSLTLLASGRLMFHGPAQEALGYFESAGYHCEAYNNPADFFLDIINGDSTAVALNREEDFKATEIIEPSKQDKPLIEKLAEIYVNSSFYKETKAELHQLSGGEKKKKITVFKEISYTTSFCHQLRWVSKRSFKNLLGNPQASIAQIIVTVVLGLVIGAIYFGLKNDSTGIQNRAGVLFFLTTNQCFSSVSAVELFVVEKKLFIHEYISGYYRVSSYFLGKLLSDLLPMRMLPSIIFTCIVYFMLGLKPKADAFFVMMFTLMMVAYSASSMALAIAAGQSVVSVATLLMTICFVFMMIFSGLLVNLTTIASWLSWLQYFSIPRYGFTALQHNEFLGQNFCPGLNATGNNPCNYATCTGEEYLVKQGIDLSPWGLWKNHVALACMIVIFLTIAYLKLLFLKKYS

CCOP(=S)(OCC)Oc1nc(Cl)c(Cl)cc1Cl
active: [4] 34.4 µM | [7] 62.6 µM
not listed: [20]
inactive: all other assays above

O=[N+]([O-])c1ccc(O)c([N+](=O)[O-])c1
inactive: [20] | [6] | [17] | [18]
active: [1] 12.4 µM | [2] 12.6 µM | [3] 13.2 µM | [4] 71.5 µM | [5] 13.2 µM | [8] 11.5 µM | [9] 28.8 µM | [10] 13.6 µM | [11] 50 µM | [12] 12.4 µM | [13] 13.3 µM | [14] 12.4 µM | [15] 4.2 µM | [16] 13.3 µM | [19] 13.3 µM

O=C(O)C(F)(F)C(F)(F)C(F)(F)C(F)(F)C(F)(F)C(F)(F)F
active: [10] 0.101 µM
not listed: [7]
inactive: all other assays above

O=C(O)C(Cl)(Cl)Cl
active: [3] 0.207 µM | [4] 50 µM
inactive: [20] | [1] | [2] | [3] | [4] | [5] | [6] | [8] | [9] | [10] | [11] | [12] | [13] | [14] | [15] | [16] | [17] | [18] | [19]

CN(C)N=O
not listed: [7]
inactive: all other assays above

C=C(C)C(=O)[O][Sn]([CH2]CCC)([CH2]CCC)[CH2]CCC
active: [4] 2.87 µM | [5] 4.03 µM | [6] 1.98 µM | [8] 0.314 µM | [10] 3.08 µM | [12] 2.02 µM | [13] 3.35 µM | [14] 0.917 µM | [17] 1.58 µM
not listed: [7]
inactive: all other assays above

C=CC(=O)OCCCCCC(C)C
active: [4] 50 µM
not listed: [7]
inactive: all other assays above

CN(CCCC(=O)c1cccnc1)N=O
inactive: [7]

CC12CC1(C)C(=O)N(c1cc(Cl)cc(Cl)c1)C2=O (stereo not given)
active: [7] 25.4 µM | [10] 8.58 µM | [12] 6.92 µM | [16] 13.1 µM
not listed: [8]
inactive: all other assays above
